HT1080 IDH1KD tx – toxicity to HT-1080 IDH1 knockdown cells (counter line). HT-1080 IDH1 knockdown viability, ATP luminescence, 48 h. Potency, µM (top dose mostly 46.1 µM), most hits filed as cytotoxic. 360,000 tested, 2% active
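After a 2 h attachment period, IDH1KD HT-1080 cells took pin-transferred compound for 48 h at 37 °C; ATP-based luminescence after 10 min room-temperature reagent incubation reported viability.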
TDP1 cell CPT – growth inhibition of DT40 Tdp1-/-;hTDP1 cells with camptothecin (screen for TDP1 inhibitors) | chicken DT40 Tdp1-/-;hTDP1 cells + 20 nM CPT, ATP luminescence, 48 h | Potency, µM (titrated, usually from 46.2 µM), hits mostly inhibitors | 420,000 tested, 12% active | AID 686979; further: nearly all actives have a fitted effect of over 55% in size
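Chicken DT40 Tdp1-/- cells complemented with human TDP1, 400 cells/well, exposed to compounds plus 20 nM camptothecin for at least 48 h at 37 C; viability read as ATP content by CellTiter-Glo luminescence.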
IL-1B inflam inh – blocks inflammasome-driven IL-1 beta release. THP-1 LPS/ATP IL-1B secretion, AlphaLISA, 16 h; active compounds read low. activity change, % at 57.5 µM. 360,000 tested, 4.7% active. AID 743279; in the data active means activity change below about -50%; inconclusive means mostly about -30% to -49%
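THP-1 cells pretreated 1 hr with compounds (up to 57.5 uM final), then stimulated with LPS (250 ng/mL final) plus ATP (1.25 mM final); secreted IL-1B measured by AlphaLISA after 16 hr, decreased signal indicating inhibition.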
TDP1 cell noCPT – qHTS for Inhibitors of human tyrosyl-DNA phosphodiesterase 1 (TDP1): qHTS in cells in absence of CPT | DT40 Tdp1-/- hTDP1 cells, no CPT, ATP luminescence, 48 h | Potency, µM (highest dose often 46.2 µM), actives largely listed as inhibitors | 420,000 tested, 15% active; further: nearly all actives have a fitted effect of over 55% in size
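Compound effects on proliferation are scored in DT40 Tdp1-/-;hTDP1 cells in the absence of CPT. ATP levels (CellTiter-Glo luminescence) are recorded after a ≥48 hr, 37 °C incubation.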
HT1080NT lethal – kills 2HG-producing HT-1080-NT fibrosarcoma cells; Potency, µM (top dose mostly 46.1 µM), actives largely listed as cytotoxic; HT-1080-NT fibrosarcoma viability, CellTiter-Glo ATP luminescence, 48 h; 360,000 tested, 1.6% active; AID 686970;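 further: NT is the 2HG producing partner of a matched IDH1 knockdown line; nearly all actives have a fitted effect of over 55% in size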
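HT-1080-NT fibrosarcoma cells (2HG-overproducing), 750 cells/well in RPMI with 5% FBS, dosed after 2 h and incubated 48 h at 37C. CellTiter-Glo luminescence normalized to DMSO and no-cell wells; concentration-response curves fitted and classed.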
Large screens that a line does not name were inactive. A selection: hits, their analogues and other compounds. The true share with any hit is near 19%. Unless noted, the call rests on the fitted dose curve; in most records, active means well fitted curve in the direction sought with a large enough effect; inconclusive means small, poorly fitted or top-dose-only effect, or another doubt; inactive means no such curve, though single readings can be large; an effect the other way counts as inactive or inconclusive.

CC(NC(=O)c1cn(C)c2ccc(S(=O)(=O)N3CCCC3)cc2c1=O)c1ccccc1 (centres undefined)	TDP1 cell CPT inconclusive
Cc1cc(NC(=O)C(C)Sc2nc(-c3ccccc3)cc(=O)[nH]2)no1 (centres undefined)	none
O=C(Cc1coc2ccc3ccccc3c12)Nc1nccs1	TDP1 cell CPT 15µM, TDP1 cell noCPT inconclusive
COc1ccccc1NC(=O)c1ccc[n+]([O-])c1	none
CCOC(=O)c1scc(-c2ccccc2)c1S(=O)(=O)N1CCN(c2ccccc2OC)CC1	TDP1 cell CPT 8.2µM, TDP1 cell noCPT 13µM (no result: HT1080 IDH1KD tx, IL-1B inflam inh, HT1080NT lethal)
CC(=O)c1ccc(Nc2c3c(nc4ccccc24)CCCC3)cc1	HT1080 IDH1KD tx inconclusive, TDP1 cell CPT 15µM, TDP1 cell noCPT 18µM, HT1080NT lethal inconclusive
CCOc1ccc(S(=O)(=O)/N=C(/Nc2ccc(C(C)=O)cc2)c2ccccc2)cc1	TDP1 cell CPT 23.1µM, TDP1 cell noCPT 13µM, HT1080NT lethal inconclusive
COc1ccc(C(=O)Nc2ccc3c(c2)CCCN3C(=O)c2cccs2)c(OC)c1	TDP1 cell CPT 8.2µM, TDP1 cell noCPT 11.6µM
CCOC(=O)N1CCN(C(=O)C[C@@H]2C[C@@]3(C(=O)OC)CC(C)(C)CC=C3N(CCc3ccc(OC)c(OC)c3)C2=O)CC1	TDP1 cell CPT inconclusive, IL-1B inflam inh inconclusive, TDP1 cell noCPT 16µM
CC1c2cc3c(cc2CCN1CC(=O)Nc1ccccc1)OCCCO3 (centres undefined)	TDP1 cell CPT 15µM, TDP1 cell noCPT 23µM
CCCCCCCCCC[n+]1cccc2cc(Br)ccc21	TDP1 cell CPT 0.63µM, TDP1 cell noCPT 1.3µM (no result: HT1080 IDH1KD tx, IL-1B inflam inh, HT1080NT lethal)
O=C(CSc1nccn1Cc1ccco1)Nc1ccc(OC(F)(F)F)cc1	TDP1 cell CPT inconclusive (no result: HT1080 IDH1KD tx, IL-1B inflam inh, HT1080NT lethal)
CC(=O)Nc1ccc(NC2CCCCC2NS(=O)(=O)c2ccccc2)cc1 (centres undefined)	none
N#CC1=C2SCN(C3CCCCC3)CN2C(=O)CC1c1ccc(Cl)cc1 (centres undefined)	TDP1 cell CPT 4.6µM, TDP1 cell noCPT inconclusive (no result: HT1080 IDH1KD tx, IL-1B inflam inh, HT1080NT lethal)
O=C(O)C1CCC[C@@H]2[C@@H]3CC(CN12)[C@@H]1CCCCN1C3 (some centres undefined)	none (no result: HT1080 IDH1KD tx, IL-1B inflam inh, HT1080NT lethal)
CC(=O)N1CCC2(CC1)CCN(C(=O)Nc1cccc(C#N)c1)CC2	none (no result: HT1080 IDH1KD tx, IL-1B inflam inh, HT1080NT lethal)
O=[N+]([O-])c1ccc(NN=Cc2cccc(O)c2)nc1	TDP1 cell CPT 23.1µM, TDP1 cell noCPT inconclusive
CSc1ccc(C2=CC(=O)C[C@H](c3ccc(Cl)cc3)C2)cc1	TDP1 cell CPT inconclusive, TDP1 cell noCPT inconclusive
O=C1CCC2(CC1)NC(=O)N(c1ccccc1)N2	HT1080 IDH1KD tx 8.2µM, HT1080NT lethal inconclusive
CCC1=NN(C(=O)c2cccnc2)C(O)(C(F)(F)F)C1 (centres undefined)	TDP1 cell CPT 16µM, TDP1 cell noCPT inconclusive, HT1080NT lethal inconclusive
COc1ccc(NC(=O)Nc2cccc(NC(C)=O)c2)c(OC)c1	HT1080NT lethal inconclusive
COC(=O)C1=C(C)NC(=O)NC1c1ccc(-c2ccc(F)cc2)o1 (centres undefined)	HT1080 IDH1KD tx inconclusive, HT1080NT lethal inconclusive
COCCNc1ncnc2ccc(-c3ccccc3C(F)(F)F)cc12	TDP1 cell CPT 13µM, TDP1 cell noCPT 21µM (no result: HT1080 IDH1KD tx, IL-1B inflam inh, HT1080NT lethal)
CNS(=O)(=O)c1ccc2c3c(cccc13)C(=O)N2C	IL-1B inflam inh -84
CCOC(=O)/C=C1/N(C)c2ccccc2C1(C)C	none
CCOc1ccc2[nH]c(C(=O)N/N=C/c3ccccc3OC)cc2c1	HT1080 IDH1KD tx inconclusive, TDP1 cell CPT 5.8µM, TDP1 cell noCPT 7.3µM, HT1080NT lethal inconclusive
Cn1c(=O)n(Cc2ccc(F)cc2)c(=O)c2c1nc1n2CCCN1C1CCCCC1	TDP1 cell CPT 23µM, TDP1 cell noCPT 21µM
O=C(COc1cccc2cccnc12)N/N=C/c1ccc(O)cc1	TDP1 cell CPT inconclusive
CCOc1cc(C2c3c(-c4ccccc4)n[nH]c3C(=O)N2c2ccc(C(=O)O)cc2)ccc1O (centres undefined)	none
CC1CCc2onc(C(=O)O)c2C1 (centres undefined)	none
COc1cc(=O)[nH]c(SCC(=O)Nc2nc3c(s2)CCCC3)n1	TDP1 cell CPT 23µM, TDP1 cell noCPT inconclusive
N#CC1=C2SCN(Cc3ccccc3)CN2C(=O)CC1c1ccccc1F (centres undefined)	none
CCOC(=O)c1sc(NC(=O)c2cc3nc(-c4ccc(Br)cc4)cc(C(F)(F)F)n3n2)c(C(=O)OCC)c1C	TDP1 cell CPT inconclusive, TDP1 cell noCPT 23µM (no result: HT1080 IDH1KD tx, IL-1B inflam inh, HT1080NT lethal)
CCCCOc1ccc(C(=O)Nc2ccc3c(c2)CCCN3C(=O)c2cccs2)cc1	TDP1 cell CPT 5.8µM, TDP1 cell noCPT 5.17µM (no result: HT1080 IDH1KD tx, IL-1B inflam inh, HT1080NT lethal)
C#CCn1c(=NC(=O)c2ccc(S(=O)(=O)N3CCCc4ccccc43)cc2)sc2cc(S(N)(=O)=O)ccc21	TDP1 cell CPT 13µM, TDP1 cell noCPT 15µM
O=C(Cn1c(-c2cscn2)nc2ccccc21)Nc1ccc2ccccc2c1	HT1080 IDH1KD tx inconclusive, TDP1 cell CPT 14µM, TDP1 cell noCPT inconclusive, HT1080NT lethal inconclusive
CC(=O)[C@@H]1[C@@H](C(=O)c2ccc(F)cc2)[C@]2(C(=O)Nc3ccccc32)[C@H]2C=Cc3cc(F)ccc3N12	TDP1 cell CPT inconclusive, IL-1B inflam inh -74.1, TDP1 cell noCPT inconclusive, HT1080NT lethal inconclusive
Cc1cccc(NC(=O)c2oc3ccc(S(=O)(=O)N(C)C4CCCCC4)cc3c2C)c1C	TDP1 cell CPT 10µM, TDP1 cell noCPT 8.2µM (no result: HT1080 IDH1KD tx, IL-1B inflam inh, HT1080NT lethal)
Cc1cc(C(=O)C(C)OC(=O)C2=NNC(=O)CC2)c(C)n1-c1ccc(OC(F)F)cc1 (centres undefined)	TDP1 cell CPT inconclusive, TDP1 cell noCPT 20.6µM
CCCCNC(=O)CCC1N=C2c3ccccc3N=C(SCC(=O)NCCc3ccc(OC)c(OC)c3)N2C1=O (centres undefined)	none (no result: HT1080 IDH1KD tx, IL-1B inflam inh, HT1080NT lethal)
CCOc1ccc(NC(=O)Nc2ccc(Cc3ccncc3)cc2)cc1	HT1080 IDH1KD tx inconclusive, TDP1 cell noCPT inconclusive, HT1080NT lethal inconclusive
Cc1cccc(-n2c(C)nc3cc(C(=O)NCC4CCCO4)ccc32)c1 (centres undefined)	none
CC(c1nc2ccccc2[nH]1)n1c(=O)c(-c2cccnc2)nc2ccccc21 (centres undefined)	TDP1 cell CPT 23µM, IL-1B inflam inh -88, TDP1 cell noCPT inconclusive
O=C1/C(=C/c2ccncc2)CCC/C1=C\c1ccncc1	HT1080 IDH1KD tx 4.1µM, TDP1 cell CPT 2.1µM, IL-1B inflam inh inconclusive, TDP1 cell noCPT 0.82µM, HT1080NT lethal 4.6µM
CC(=O)c1ccc(-c2cccc([C@H]3[C@@H]4C=CC[C@@H](C)[C@@H]4C(=O)N3Cc3ccccc3)c2)cc1	HT1080 IDH1KD tx inconclusive, TDP1 cell CPT 10µM, TDP1 cell noCPT 13µM, HT1080NT lethal inconclusive
COc1ccc(NC(=O)CSc2nnc(N)s2)cc1S(=O)(=O)N1CCCCC1	none
CC(C)C[C@@H](CN1CCCC1CN1C(=S)NC[C@@H]1Cc1ccc(O)cc1)N1C[C@H](Cc2ccccc2)N(CC2CCCCC2)C1=S (some centres undefined)	HT1080 IDH1KD tx inconclusive, TDP1 cell CPT inconclusive, TDP1 cell noCPT inconclusive
CCc1cccc(CC)c1N(COC)C(=O)Cn1nnc2ccccc21	TDP1 cell noCPT inconclusive
